Source: PubChem BioAssay AID488969 (Vanderbilt High Throughput Screening Facility, 2010)
In all, about 110,000 compounds were measured (“z-score”: median about -0.1, highest 2% from about 2 on). The list comes from a sample in which the highest values are over-represented; it also holds similar structures and randomly drawn compounds. Activity calls are given as the source filed them.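 Rule for the calls: active = z-score in the third read window above 3 or below -3; inactive = the rest.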

Target: Metabotropic glutamate receptor 8 (Rattus norvegicus) (UniProt P70579)
Experiment: mGluR8 Gi/Go-coupled signaling modulation – cell-based, rat, thallium flux, HTS, primary screen (AID 488969)
Conditions: HEK293 rat mGluR8, GIRK (G protein-gated inwardly rectifying potassium channel) thallium flux, FluoZin2; at 10 µM; stronger effect = higher value; submaximal glutamate (EC20) added with thallium

Metabotropic glutamate receptor 8 (Rattus norvegicus), sequence (P70579 whole entry, looked up): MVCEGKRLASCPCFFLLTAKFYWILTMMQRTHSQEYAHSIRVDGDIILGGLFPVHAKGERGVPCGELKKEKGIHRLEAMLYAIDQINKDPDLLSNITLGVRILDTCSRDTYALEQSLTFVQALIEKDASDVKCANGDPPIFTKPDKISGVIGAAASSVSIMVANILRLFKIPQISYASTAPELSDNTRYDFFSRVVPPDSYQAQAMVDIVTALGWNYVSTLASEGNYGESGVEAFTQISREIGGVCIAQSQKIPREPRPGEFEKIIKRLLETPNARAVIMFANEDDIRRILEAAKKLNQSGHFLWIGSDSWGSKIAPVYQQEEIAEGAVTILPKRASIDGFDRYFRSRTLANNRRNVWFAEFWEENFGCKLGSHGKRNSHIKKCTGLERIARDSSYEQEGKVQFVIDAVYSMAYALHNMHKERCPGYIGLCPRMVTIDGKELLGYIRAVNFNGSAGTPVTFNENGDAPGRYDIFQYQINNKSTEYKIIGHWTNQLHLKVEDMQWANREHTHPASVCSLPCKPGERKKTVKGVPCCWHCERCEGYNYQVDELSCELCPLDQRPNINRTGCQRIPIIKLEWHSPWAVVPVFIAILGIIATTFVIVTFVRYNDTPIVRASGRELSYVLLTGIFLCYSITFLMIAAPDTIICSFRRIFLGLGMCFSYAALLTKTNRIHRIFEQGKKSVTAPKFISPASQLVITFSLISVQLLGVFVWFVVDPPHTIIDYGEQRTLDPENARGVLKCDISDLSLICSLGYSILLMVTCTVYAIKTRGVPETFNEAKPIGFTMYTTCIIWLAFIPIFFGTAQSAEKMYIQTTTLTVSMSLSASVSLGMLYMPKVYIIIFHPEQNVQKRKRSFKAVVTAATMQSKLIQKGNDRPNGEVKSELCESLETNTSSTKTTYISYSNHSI

Row | SMILES | z-score
1 | O=C(/C=C(\O)c1ccc(Cl)cc1)C(=O)NNC(=O)C(O)(c1ccccc1)c1ccccc1 | -0.125
2 | C=C(C)C1CC=C(C)/C(=N/NC(=O)CNc2ccc(C)cc2C)C1 (configuration not stated) | -0.284
3 | Cc1cccc(OCC(=O)Nc2ccccc2C(=O)N2CCOCC2)c1 | -0.0499
4 | CCOC(=O)c1cnc2c(Cl)cccc2c1NCCN(C)C | 0.313
5 | Cc1cccc(C)c1Oc1nc(-c2ccccc2)ncc1S(=O)(=O)c1ccccc1 | -0.0101
6 | CCc1ccc(NC(=O)CSc2nc3ccccc3c(=O)n2CCCC(=O)N2CCCC2)cc1 | -0.305
7 | O=[N+]([O-])c1ccc2c(c1)C(N1CCOCC1)/C(=C/COc1ccc3ccccc3c1Br)O2 (configuration not stated) | -0.0823
8 | O=C(Nc1ccccc1)Nc1ccc(C(=O)N2CCOCC2)cc1 | -0.0267
9 | S=C1NC(c2ccccc2)N2C(=S)NC(c3ccccc3)N12 (configuration not stated) | -1.08
10 | Cc1ccccc1C(=O)NNC(=O)C(=O)Nc1cccc(Cl)c1C | 6.02 (active)
11 | CCOc1ccccc1Nc1nc(-c2sc(NC(=O)c3ccc([N+](=O)[O-])cc3)nc2C)cs1 | 0.209
12 | COc1ccc(Cl)c(N2CCN(CCCNC(=O)Nc3ccc(C)cc3)CC2)c1 | 2.3
13 | CN(/N=C/c1ccc(O)cc1O)c1nc(-c2ccccc2)cc(-c2ccccc2)n1 | 0.141
14 | CCOC(=O)c1ccc2nc(NC(=O)c3ccco3)sc2c1 | -0.0743
15 | CC(C)CCNC(=O)c1ccc(CSCc2cccc(F)c2)o1 | -3.86 (active)
16 | NC(=O)N1CCN(C(=O)c2ccco2)CC1 | 0.536
17 | Cn1cccc1C1Nc2ccccc2NC2=C1C(=O)CC(C)(C)C2 (configuration not stated) | -0.491
18 | Cc1ccc(N2CC(C(=O)Nc3ccncc3)CC2=O)cc1 (configuration not stated) | -0.196
19 | Cc1cc(C)cc(NC(=O)C(Nc2ccccc2)c2ccccc2)c1 (configuration not stated) | 0.168
20 | O=C(CSc1ccc2ccccc2c1)NCc1cccs1 | 0.0417
21 | Nc1nc(CSC(=S)N2CCOCC2)nc(Nc2ccc(F)cc2)n1 | -0.0752
22 | COc1ccc(NC(=O)C2CCCN(S(=O)(=O)c3cccs3)C2)cc1OC (configuration not stated) | -0.257
23 | CCC1(C)OCC(Cn2c3ccccc3c3ccccc32)O1 (configuration not stated) | 3.89 (active)

Row | SMILES | z-score
24 | O=C(NNC(=S)Nc1cccc2ccccc12)c1cccc(Br)c1 | 13.9 (active)
25 | O=C(CCc1nc(-c2ccccc2F)no1)NC1CCN(Cc2ccccc2)CC1 | 0.608
26 | N#Cc1c(N)sc2c1CCN(CCc1ccccc1)C2 | 0.208
27 | CSc1nnc(CSc2cc(C)nc(N(C)C)n2)o1 | -0.325
28 | COc1ccccc1NS(=O)(=O)c1ccc(C)c(NC(=O)c2ccc(S(=O)(=O)N3CCCCCC3)cc2)c1 | -0.106
29 | COc1ccccc1CNC(=O)/C=C/c1cc2c(cc1Br)OCO2 | -0.0108
30 | C=CCNC(=S)Nc1nc2c(cc1C(=O)OCC)CCCC2 | 7.76 (active)
31 | CC1=NN(C(=O)COc2ccc(C)c(C)c2)C(O)(c2ccc(Cl)cc2)C1 (configuration not stated) | -0.32
32 | CC1Oc2ccccc2N(CC(=O)NCC2CCCO2)C1=O (configuration not stated) | -0.413
33 | CCn1c(CNC(=O)c2cccc(C)c2)nnc1SCC(=O)NC1CCCCC1C (configuration not stated) | 0.161
34 | COc1ccc(N2CCN(C(=O)CSc3nnc4c(C)cc5cc(C)ccc5n34)CC2)cc1 | 1.03
35 | CN(C)CC/C=C1/c2ccccc2Sc2c(O)cc(Cl)cc21 | 1.62
36 | Cc1nc(N2CCN(C)CC2)c2sc(=S)n(C)c2n1 | 0.624
37 | COc1cc2c(cc1NC(=O)C(C)NCc1ccccc1)oc1ccccc12 (configuration not stated) | 0.0909
38 | Cc1ccc(Nc2nc(N)c([N+](=O)[O-])c(N3CCOCC3)n2)cc1C | -0.153
39 | Cc1cccc(SCc2noc(C(=O)NC(C)C)c2C(=O)O)c1 | -0.0231
40 | Cc1ccc(OCc2n[nH]c(=S)n2C2CCCCC2)cc1 | -1.04
41 | CCCCOC(=O)c1ccc(NC(=O)c2cc(Cl)ccc2OC)cc1 | -0.0115
42 | O=C(NC(=S)Nc1ccc(N2CCOCC2)c(Cl)c1)c1cncc(Br)c1 | 7.69 (active)
43 | O=C(c1cc2sccc2n1Cc1ccc(F)cc1)N1CCCc2ccccc21 | 0.225
44 | Cc1ccc(C(=O)O)cc1S(=O)(=O)N1CCOCC1 | -0.267
45 | CC(/C=N/n1c(-c2ccc(Cl)cc2)n[nH]c1=S)=C\c1ccco1 | 6.09 (active)
46 | Cc1ccc(/C=N/n2c(-c3cccs3)n[nH]c2=S)cc1 | 10 (active)

Row | SMILES | z-score
47 | Cc1cc(C(=O)N=Nc2c(O)n(C(C)C)c3ccccc23)n[nH]1 | 0.232
48 | Cc1ccc(CN(Cc2ccc(C)o2)C(=S)NCC(=O)O)cc1 | -0.00212
49 | CC1CCCCN1CCNc1nc(=S)[nH]c2ccccc12 (configuration not stated) | -0.105
50 | CC(C)(Oc1ccc(Cl)cc1)C(=O)N1CCN(c2ccccn2)CC1 | -0.0555
51 | CCCc1ccccc1OCCNC(C)=O | -0.472
52 | O=C(Nc1ccc2oc(-c3ccncc3)nc2c1)c1cccs1 | -1.18
53 | Cc1ccc(C)c(NC(=S)c2ccccn2)c1 | -0.333
54 | CCN(CC)CCNC(=O)c1ccc(Cl)c(S(=O)(=O)Nc2ccccc2OC)c1 | 0.323
55 | COc1cccc2sc(Nc3nnc(-c4cccs4)o3)nc12 | 17.4 (active)
56 | CN(c1ccc(OCC(=O)OCC(=O)Nc2ccc(F)cc2)cc1)S(=O)(=O)c1ccc(Cl)cc1 | -0.231
57 | Cc1ccc(-c2[nH]n3c(=O)c4c(nc3c2C)CCCC4)cc1 | 11 (active)
58 | CCCCOc1ccc(S(=O)(=O)NCc2csc(C)n2)cc1 | -1.17
59 | CC1CCCCN1C(=O)NC12CC3CC(CC(C3)C1)C2 (configuration not stated) | -0.518
60 | O=C(COC(=O)C1CCN(S(=O)(=O)c2ccc3c(c2)OCCO3)CC1)Nc1cc(C(F)(F)F)ccc1Cl | -0.303
61 | O=C(/C=C/c1ccccc1)N1CCC(c2ccccc2)C1 (configuration not stated) | -0.0939
62 | Cc1ccccc1OCc1nnc(SCc2cc(=O)[nH]c3ccccc23)n1-c1ccccc1 | 0.00735
63 | S=c1[nH]nc(-c2ccncc2)n1Cc1ccccc1 | 1.42
64 | CC(NS(=O)(=O)c1ccc(Cl)cc1)C(=O)NCc1ccco1 (configuration not stated) | 0.0263
65 | COc1ccc(OC)c(N(CC(=O)NCc2cccnc2)S(C)(=O)=O)c1 | 0.361
66 | CCOc1cc([C@H]2[C@@H]3CCCC[C@]3(O)CCN2CC(=O)NCc2ccco2)ccc1O | -0.351
67 | Cc1ccccc1NC(=S)c1nc2ccccc2[nH]1 | 10.9 (active)
68 | CCCOc1ccc(N2C(=O)CC(N3CCN(c4nc5ccccc5s4)CC3)C2=O)cc1 (configuration not stated) | 0.835
69 | c1ccc(C(c2ccccc2)N2CCN(c3nc4ccccc4n4cnnc34)CC2)cc1 | -0.222

Row | SMILES | z-score
70 | COc1ccc(/C=N/OCC(=O)Nc2nc3ccccc3s2)cc1 | -0.132
71 | O=C(CSc1nnc2scc(-c3ccccc3)n12)Nc1nsc(-c2ccccc2)n1 | -0.713
72 | CSc1nc(-c2ccccc2)nc(N)c1C(C)=O | -0.0854
73 | O=C1CC(c2ccco2)Sc2nc3ccccc3n21 (configuration not stated) | 3.22 (active)
74 | O=C(NCC(=O)N(Cc1ccco1)C(C(=O)NC1CCCC1)c1cccnc1)c1ccco1 (configuration not stated) | 2.19
75 | CC(C)NC(=O)Cn1c(=O)cnc2ccccc21 | 0.171
76 | CSCC[C@H](NC(=O)OC(C)(C)C)c1nnc(SCC(=O)N(C)C)o1 | -0.106
77 | Cc1cc(=O)[nH]c(SCC(=O)Nc2nc(-c3ccccc3)c(-c3ccccc3)o2)n1 | -1.38
78 | O=c1c2cc(Cl)ccc2[nH]c(=S)n1Cc1cccs1 | 4.2 (active)
79 | CCCCCCC(=O)NC(Nc1ccc(S(N)(=O)=O)cc1)C(Cl)(Cl)Cl (configuration not stated) | -0.259
80 | O=C(NC(=S)Nc1ccccc1N1CCOCC1)c1ccc(-c2cc(Cl)ccc2Cl)o1 | 0.0698
81 | CC1(C)CC(=O)C2=C(C1)OC1=C(C(=O)CC(C)(C)C1)C2(C)C | -0.182
82 | C=CCN(CC=C)C(=S)NC(=O)c1ccc(C)c(Br)c1 | 15.3 (active)
83 | CC(=O)c1ccc(OCC(O)CN2C(C)CCCC2C)cc1 (configuration not stated) | -0.288
84 | CN(C)Cc1nc2c(c(=O)[nH]1)C(C)(C)Cc1ccccc1-2 | 0.00689
85 | COc1ccc(C)cc1C1=Nc2ccccc2C1(C)C | -0.42
86 | Cn1c(NC(=O)COc2ccccc2)cc(=O)n(C)c1=O | 0.597
87 | COc1ccc(/C=N/NC(=O)CSc2nnc(C)n2-c2ccccc2)c(OC)c1OC | -0.14
88 | CC(C)N(CCn1c(=S)[nH]c2ccccc2c1=O)C(C)C | 2.64
89 | COc1ccc(C(=O)CSc2nnc(-c3ccc(C)cc3)o2)cc1 | 2.18
90 | Cc1nc(-c2ccccc2)sc1-c1n[nH]c(=S)n1C | 0.154
91 | CC1(C)NC(=O)N(CC(O)CNC23CC4CC(CC(C4)C2)C3)C1=O (configuration not stated) | 0.426
92 | C=CCN(CC=C)C(=S)NC(=O)/C=C/c1ccc(C)cc1 | 4.57 (active)

Row | SMILES | z-score
93 | CC(C)c1nnc(SCC(=O)NCc2ccc3c(c2)OCO3)n1C | -0.49
94 | Cc1cccc(NC(=O)Cc2cccs2)n1 | -0.58
95 | Cc1ccc(CSc2ncnc3c2cnn3-c2ccccc2)cc1 | 0.333
96 | O=C(Nc1nc(=O)c2ccccc2s1)c1ccc(F)cc1 | 16.3 (active)
97 | Cc1cc(/C=c2/sc3nc4ccccc4n3c2=O)c(C)n1-c1ccccn1 | 6.08 (active)
98 | Clc1ccc(-c2n[nH]c3c2CCC3)c(Cl)c1 | 0.0993
99 | CCCCC1CC(CSC(=N)N)OC1=O (configuration not stated) | 0.732
100 | CC(NC(=O)COc1ccccc1)C1COc2ccccc2O1 (configuration not stated) | -0.67
101 | CCc1cccc(NC(=O)CCSCCC(=O)Nc2cccc(CC)c2)c1 | 3.02 (active)
102 | O=S(=O)(c1ccc(NC(=S)Nc2ccc3c(c2)OCO3)cc1)N1CCOCC1 | 0.154
103 | CCOC(=O)c1c(C)[nH]c(C(=O)COC(=O)c2ccccc2NC(=O)c2ccco2)c1C | -0.00749
104 | Cc1ccc(-n2nnnc2SC(C)C(=O)NCC(=O)Nc2ccc(F)c(F)c2F)c(C)c1 (configuration not stated) | -0.287
105 | CC(C)NC(=S)N/N=C/C1=CCC2CC1C2(C)C (configuration not stated) | -0.69
106 | COC(=O)CC(=O)CSc1nc2c(cc1C#N)CCC2 | -0.106
107 | CC(C)Cc1nc2oc3c(NCCCN4CCOCC4)ncnc3c2c2c1CCC2 | 0.0144
108 | COC(=O)c1ccc(NC(=S)NC2CCCCC2)cc1 | 0.1
109 | c1coc(-c2nnc(NC3=NCCC3)o2)c1 | 1.08
110 | C=CCn1c(SCC(=O)c2ccc(Cl)s2)nc2ccccc2c1=O | -0.205
111 | CCOC(=O)C1CCCN(C(=O)c2cc(-c3ccccc3)on2)C1 (configuration not stated) | 3.22 (active)
112 | C/C(=N\O)C(C)/[N+]([O-])=C/c1nc(C)c(C)n1O (configuration not stated) | 1.53
